PubChem BioAssay (NCATS)
Values joined by “and” are separate entries in the source; they are usually repeats but may differ in a detail not shown here. Identical values can stand only once. Inconclusive results are not listed. A number with no mark means an inactive call. Active and inactive are the calls of the source. Calls follow the shape of the dose curve; as a rule, active = well fitted curve in the direction sought with a large enough effect; inconclusive = small, poorly fitted or top-dose-only effect, or another doubt; inactive = no such curve, though single readings can be large; an effect the other way counts as inactive or inconclusive.

Key:
[1] = biological target: Cellular tumor antigen p53 (Homo sapiens) (UniProt P04637); experiment: Primary qHTS for small molecule compounds that upregulate eGFP-tagged delta133p53alpha (in N-terminal) cells. (AID 2060322); settings: NCI-H358 eGFP-delta133p53alpha fluorescence, 24 h; activation: active compounds read high; also: nearly all actives have a fitted effect of over 75% in size;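 as to activation: cells pre-induced with doxycycline then dosed without doxycycline; 0% = DMSO vehicle and 100% = reference activator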
Chain of Cellular tumor antigen p53 (Homo sapiens) (P04637 whole entry, looked up): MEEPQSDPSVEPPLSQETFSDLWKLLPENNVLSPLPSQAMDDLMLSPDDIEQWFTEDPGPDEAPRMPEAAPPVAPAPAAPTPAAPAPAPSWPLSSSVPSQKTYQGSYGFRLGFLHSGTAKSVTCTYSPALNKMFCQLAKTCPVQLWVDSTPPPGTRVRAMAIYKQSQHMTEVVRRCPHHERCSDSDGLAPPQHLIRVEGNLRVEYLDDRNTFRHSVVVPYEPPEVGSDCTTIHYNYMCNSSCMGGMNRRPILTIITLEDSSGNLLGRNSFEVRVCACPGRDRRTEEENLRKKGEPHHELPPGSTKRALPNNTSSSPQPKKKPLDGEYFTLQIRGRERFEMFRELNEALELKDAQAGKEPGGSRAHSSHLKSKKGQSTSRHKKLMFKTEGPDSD
Outline: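 NCI-H358 cells pre-induced 24 h with 10 ng/ml doxycycline for eGFP-delta133p53alpha, plated dox-free and exposed 24 h at 37C to titrated compounds. Fixed, Hoechst-stained; gated GFP peak intensity by laser scanning cytometry, normalized to DMSO (0%) and 57.5 uM 5-azacytidine (100%).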

[2] = BET inhibitor-based combinations targeting novel dependencies in MECOM-rearranged (r) AML: SET-2 cell line (AID 2202231); settings: SET-2 AML cells viability, CellTiter-Glo luminescence, 48 h; viability: active compounds read low, concentration not given here; also: nearly all actives have a fitted effect of over 35% in size;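 as to viability: plate controls were DMSO treated cells for no effect and wells without cells for full effect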
Outline: (§1)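 Luminescent ATP readout (CellTiter-Glo) after 48 hr drug exposure gives viability. Curves span 11 concentrations and are normalized to DMSO and empty wells. Activity is reported as area under the curve and its Z-transform within each cell line.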

[3] = BET inhibitor-based combinations targeting novel dependencies in MECOM-rearranged (r) AML: MV-4-11 cell line (AID 2202233); settings: MV-4-11 AML viability, CellTiter-Glo luminescence, 48 h; series mostly up to 46 µM; also: nearly all actives have a fitted effect of over 45% in size
Outline: (§2)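 Luminescent ATP readout (CellTiter-Glo, 15 min at room temperature) after 48 hr drug exposure gave viability. Dose-response curves, normalized to DMSO and empty-well controls, were summarized as area under the curve and its mean-centred Z-score.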

[4] = BET inhibitor-based combinations targeting novel dependencies in MECOM-rearranged (r) AML: HNT-34 cell line (AID 2202234); settings: HNT-34 AML viability, CellTiter-Glo luminescence, 48 h; series mostly up to 46 µM; also: nearly all actives have a fitted effect of over 35% in size
Outline: as §2

[5] = BET inhibitor-based combinations targeting novel dependencies in MECOM-rearranged (r) AML: AML-194 cell line (AID 2202237; also: nearly all actives have a fitted effect of over 40% in size); settings: AML-194 (MECOM-r AML) viability, CellTiter-Glo, 48 h; series mostly up to 46 µM
Outline: as §1

[6] = BET inhibitor-based combinations targeting novel dependencies in MECOM-rearranged (r) AML: UCSD-AML1 cell line (AID 2202235); settings: UCSD-AML1 AML cells viability, CellTiter-Glo, 48 h; series mostly up to 46 µM; also: nearly all actives have a fitted effect of over 40% in size
Outline: as §2

[7] = BET inhibitor-based combinations targeting novel dependencies in MECOM-rearranged (r) AML: AML-191 cell line (AID 2202236; also: nearly all actives have a fitted effect of over 35% in size); settings: AML-191 viability, CellTiter-Glo luminescence, 48 h; series mostly up to 46 µM
Outline: as §1
Potency is read from the fitted curve at half-maximal effect.

SMILES | activation [1] | viability [2] [%] | Potency [3] | Potency [4] | Potency [5] | Potency [6] | Potency [7] | Potency [2] | Potency [1]
Cc1ccc(O)c(C(CCN(C(C)C)C(C)C)c2ccccc2)c1 (stereo unspecified) | 47.6% | 117 | inactive | inactive | inactive |  |  |  | 
C=C1c2cccc(O)c2C(O)=C2C(=O)[C@@]3(O)C(O)=C(C(N)=O)C(=O)[C@@H](N(C)C)[C@@H]3[C@@H](O)[C@H]12 | 22.8% | 86.7 | inactive |  | inactive | inactive | inactive |  | 
O=c1c(O)c(-c2ccc(O)cc2)oc2cc(O)cc(O)c12 | 36.9% | 105 | 9.34 µM (active) |  |  | inactive | 14.8 µM (active) |  | 
CC[C@@H](C)[C@H](NC(=O)[C@H](CC1CCCCC1)NC(=O)c1ccno1)C(=O)N1CCC2(CCc3ccccc32)CC1 | 0.928% and 1.43% | 50.5 | inactive |  | inactive | inactive |  |  | 
C[C@]12CC[C@@H]3c4ccc(O)cc4C[C@@H](CCCCCCCCCS(=O)CCCC(F)(F)C(F)(F)F)[C@H]3[C@H]1CC[C@H]2O (stereo partly specified) | -2.43% |  | 9.34 µM (active) |  | inactive | inactive |  | 4.68 µM (active) | 
Nc1cccc2c1C(=O)N(C1CCC(=O)NC1=O)C2=O (stereo unspecified) | 28.8% | 112 | 0.0013 µM (active) | inactive | inactive | inactive | inactive |  | 
O=[N+]([O-])c1cn2c(n1)OC[C@@H](OCc1ccc(OC(F)(F)F)cc1)C2 | 9.64% | 111 | inactive | inactive | inactive |  | inactive |  | 
CC1=C(CC(=O)O)c2cc(F)ccc2C1=Cc1ccc(S(C)=O)cc1 (stereo unspecified) | -21.9% | 104 | 18.6 µM (active) | 18.6 µM (active) | inactive | inactive |  |  | 
O=c1[nH]c(=O)n([C@H]2C[C@H](O)[C@@H](CO)O2)cc1I | -6.69% |  | 18.6 µM (active) |  | 16.6 µM (active) |  |  | 3.72 µM (active) | 
Cc1c(CCOc2ccc(C(=O)O)cc2)c2cc(Cl)ccc2n1C(c1ccccc1)c1ccccc1 | -25% | 114 | inactive | inactive | inactive | inactive | inactive |  | 
COc1cccc(OC)c1-c1cc(C(=O)NC2(C(=O)O)C3CC4CC(C3)CC2C4)nn1-c1ccnc2cc(Cl)ccc12 (stereo unspecified) | -14.3% | 114 | inactive | inactive | inactive | inactive | inactive |  | 
O=C(O)c1ccc(-c2c[nH]c3ncc(-c4ccccc4)cc23)cc1C1CCCC1 | -17.5% | 89.8 | 2.95 µM (active) |  |  | inactive |  |  | 
O=C1C(Cl)=C(NCCN2CCOCC2)C(=O)c2ncccc21 |  |  | 2.09 µM (active) | 5.9 µM (active) | 7.42 µM (active) | 8.33 µM (active) | 7.42 µM (active) | 3.72 µM (active) | 27.3 µM (active)
NCc1c[nH]c(=S)n1[C@H]1CCc2c(F)cc(F)cc2C1 | -19.4% | 110 | inactive |  | inactive |  | inactive |  | 
Cn1c(=O)c2c(ncn2CC(O)CO)n(C)c1=O (stereo unspecified) | 5.02% and 16.6% | 118 | inactive |  | inactive | inactive | inactive |  | 
CC(=O)O[C@]1(C(C)=O)CC[C@H]2[C@@H]3C=C(C)C4=CC(=O)CC[C@]4(C)[C@H]3CC[C@@]21C | -26.8% | 110 |  | 18.6 µM (active) |  |  |  |  | 
Cc1cc(Nc2cc(NC(=O)c3c(Cl)cccc3Cl)ccn2)nc(N)n1 |  |  | 0.332 µM (active) | 0.296 µM (active) | 0.332 µM (active) | 0.296 µM (active) | 0.263 µM (active) | 3.32 µM (active) | 34.3 µM (active)

SMILES | activation [1] | viability [2] [%] | Potency [3] | Potency [4] | Potency [5] | Potency [6] | Potency [7] | Potency [2] | Potency [1]
O=c1ncn2nc(Sc3ccc(F)cc3F)ccc2c1-c1c(Cl)cccc1Cl | 2.34% |  | 20.9 µM (active) |  | inactive |  | 29.5 µM (active) | 20.9 µM (active) | 
CCC(C)(C)C(=O)O[C@H]1C[C@@H](C)C=C2C=C[C@H](C)[C@H](CC[C@@H]3C[C@@H](O)CC(=O)O3)[C@H]21 | -16.4% and -15.4% | 103 | 18.6 µM (active) |  | inactive |  | inactive |  | 
CC(C)=CC[C@@H](O)C1=CC(=O)c2c(O)ccc(O)c2C1=O | 3.62% |  | 8.33 µM (active) |  | 10.5 µM (active) | 10.5 µM (active) | 10.5 µM (active) | 10.5 µM (active) | 
CNC(=O)[C@H](Cc1ccccc1)NC(=O)[C@H](CC(C)C)[C@H](CSc1cccs1)C(=O)NO | -8.09% | 98.9 | 7.42 µM (active) |  | inactive | inactive | 13.2 µM (active) |  | 
CCCn1c(=O)c2[nH]c(C34CC5CC3C[C@@H](C5)C4)nc2n(CCC)c1=O | 31.9% | 109 | 20.9 µM (active) |  | inactive | inactive | 16.6 µM (active) |  | 
CCN(CC)CCCC(C)Nc1nc(C)cc(Nc2ccc3nc(C)cc(N)c3c2)n1 (stereo unspecified) | 4.87% | 116 | 29.5 µM (active) |  | inactive | inactive | inactive |  | 
c1cc(CN2CCCNCCNCCCNCC2)ccc1CN1CCCNCCNCCCNCC1 | 39.7% | 87.5 | inactive | inactive | inactive | inactive | inactive |  | 
Cc1noc(-c2ccc(CSCCC(=O)O)cc2)c1NC(=O)OC(C)c1ccccc1Cl (stereo unspecified) | -1.99% | 114 | inactive | inactive | inactive |  | inactive |  | 
Cc1ccc(S(=O)(=O)NC(=O)NN2CC3CCCC3C2)cc1 (stereo unspecified) | 8.47% and 8.97% | 120 | inactive | inactive | inactive | inactive | inactive |  | 
CCC(c1ccc(O)cc1)C(CC)c1ccc(O)cc1 (stereo unspecified) | 3.07% | 99.8 |  | inactive |  | inactive |  |  | 
CN(C)CC/C=C1/c2ccccc2COc2ccc(CC(=O)O)cc21 | -13% | 121 | inactive | inactive | inactive |  |  |  | 
O=c1cc(-c2ccccc2)oc2cc(O)cc(O)c12 | 3.3% | 85.1 |  | 23.5 µM (active) |  |  |  |  | 
CCN(CC)CCOc1ccc(Cc2ccccc2)cc1 | -6.69% and 6.46% |  | inactive |  | inactive |  |  | 16.6 µM (active) | 
Fc1ccc(Cl)cc1-c1nc(Nc2ccncc2)c2nccnc2n1 | 0.772% | 110 | inactive |  | inactive | inactive | inactive |  | 
CN(C)c1ccc2cc(C(=O)N[C@@H](CCCN=C(N)CCl)C(=O)NCc3ccccc3)ccc2c1 | 2.27% | 99.2 | inactive |  | inactive |  |  |  | 
C[N+]1(C)[C@@H]2CC(OC(=O)[C@H](CO)c3ccccc3)C[C@H]1[C@@H]1O[C@@H]12 (stereo partly specified) | -7.53% | 116 | inactive | inactive | inactive |  | inactive |  | 
